Rows were chosen to be rich in hits. Some 5.3% of all compounds tested hit in one or more screens of this group.
HCV inhibitor = inhibitors of hepatitis C virus infection. Huh7.5.1 HCVcc-Cre infection, luciferase reporter, 44 h. Potency, µM (top dose mostly 41.8 µM), inactives show top-dose activity change, negative = inhibition, usual class: inhibitors. hit rate 3.4% among 340,000; active = well fitted inhibition curve with a large enough effect; inconclusive = small, poorly fitted or top-dose-only effect, or another doubt; inactive = no such curve, though single readings can be large or run the other way
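Infectious HCV cell culture screen: compound-treated cells (1,000/well, pre-plated 4 h) are infected with HCVcc-Cre at roughly 0.5 moi and grown 44 h. Infection is quantified by luciferase signal after 15 min substrate incubation at room temperature.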
VACV Venus inh = inhibitors of vaccinia virus (Venus reporter); Vaccinia virus Venus reporter expression, fluorescence; Potency, µM (titrated, usually from 36.5 µM), for the others: at the highest dose activity change, negative = inhibition, most hits filed as inhibitors; hit rate 0.46% among 330,000; calls by dose curve; tested in A549 cells; also: nearly all actives have a fitted effect of over 30% in size
FMDV antiviral = blocks foot and mouth disease virus | FMDV antiviral cell-based qHTS | hit rate 1.2% among 410,000 | Potency, µM (titrated, usually from 57.9 µM), for inactives: at the top dose activity change, negative = inhibition, actives largely listed as inhibitors; calls by dose curve; tested in HEK293T cells; also: read-out not given here; nearly all actives have a fitted effect of over 45% in size
Marburg entry inh = blocks Marburg virus binding to or entry into cells; Marburg virus pseudotyped entry inhibition, cell reporter; Potency, µM (doses to about 37.8 µM), inactives show at the highest dose activity change, negative = inhibition, most hits filed as inhibitors; hit rate 1.8% among 300,000; AID 540276; calls by dose curve; tested in HEK293 cells
Lassa entry inh = Lassa virus entry inhibition | Lassa virus pseudotype entry inhibition, cell reporter | Potency, µM (doses to about 37.9 µM), inactives show at the highest dose activity change, negative = inhibition, most hits filed as inhibitors | hit rate 1.2% among 300,000 | AID 540256; calls by dose curve; tested in HEK293 cells; also: nearly all actives have a fitted effect of over 50% in size
VACV mCherry inh = vaccinia inhibition (mCherry reporter). Vaccinia virus mCherry reporter infection, fluorescence. Potency, µM (highest dose often 36.5 µM), for the others: at the top dose activity change, negative = inhibition, actives largely listed as inhibitors. hit rate 0.63% among 310,000. AID 720579; calls by dose curve; tested in A549 cells; also: nearly all actives have a fitted effect of over 35% in size
* marks the source's active call; other numbers are inactive results; i = inactive; ? = inconclusive; · = not tested or not shown; ! = not active in a repeat; [ ] = remark or other dose. % is scaled to controls: 0 for no effect and ±100 for the full control effect; potency is read from the fitted curve at half-maximal effect.

SMILES	HCV inhibitor	VACV Venus inh	FMDV antiviral	Marburg entry inh	Lassa entry inh	VACV mCherry inh
N#CCCn1cc(/C=N/NC(N)=S)c(-c2ccc(-c3ccccc3)cc2)n1	11µM*	·	-29%	·	·	·
CCOC(=O)C1CCCN(C(=O)c2cc(Nc3ccc(OC)c(OC)c3)nc3ccccc23)C1 (configuration not stated)	?	-17%	?	11µM*	-15%	-20%
CCc1ccc(N=c2c([N+](=O)[O-])nn(-c3ccc4c(c3)OCCO4)n2O)cc1	-10%	-7%	2%	23%[46.1 µM]	4%	-13%
CCOc1cc(/C=N/NC(=O)c2ccc(N(C)S(=O)(=O)c3ccccc3)cc2)ccc1OC	8.9µM*	-15%	?	-2%[46.1 µM]	·	-25%
O=C1C(O)=C(O)C(=O)C(O)=C1O	·	-9%	10%	·	·	i
O=[N+]([O-])c1nn(-c2ccc3c(c2)OCCO3)n(O)c1=NC1CCCCCC1	-27%	·	-11%	?	10%	·
CCOc1ccccc1NC(=O)C1CCCN(c2ncnc3onc(-c4ccc(F)cc4)c23)C1 (configuration not stated)	·	-12%	-21%	·	-21%[46.1 µM]	-8%
O=C(CC1C=Cc2ccccc2N1C(=O)c1ccccc1)c1ccccc1 (configuration not stated)	10µM*	-19%	-25%	·	·	-10%
COc1ccc(OC)c2[nH]c(C(=O)N3CCC(C(=O)O)CC3)cc12	-2%	·	-11%	·	·	·
COC(=O)C[C@@H]1C=C[C@H](NC(=O)c2ccccc2)[C@@H](CO)O1	·	-6%	-19%	·	·	-3%
CCOC(=O)[C@]12Cc3ccccc3[C@H]1N(C(C)C)C(=O)c1ccccc12	·	?	18µM*	·	·	?
COC(=O)CC=C1c2ccccc2C[C@H](OC)[C@@H]1C	·	·	·	-1%[14.2 µM]	·	·
COc1cc(/C=C/C(=O)c2ccc3c(c2)OCCO3)cc(Br)c1OCC(=O)N(C)C	7.1µM*	?	7.9µM*	?	-23%	2.8µM*
COC(=O)C1=CN(Cc2ccc(OC)cc2)C=C(C(=O)OC)C1c1ccsc1	-19%	-3%	-8%	?	10µM*	-8%
Cc1c2c(n3c(nc4ccccc43)c1C#N)N(CCN(C)C)CC2	11µM*	0%	-12%	?	0%[46.1 µM]	i
O=C(NCC1CCC2(CCN(Cc3cc4ccccc4o3)CC2)O1)c1ccccc1 (configuration not stated)	·	-1%	0%	·	·	-5%
C#C[C@]1(O)CC[C@H]2[C@@H]3CCC4=Cc5nc6nc7ccccc7n6cc5C[C@]4(C)[C@H]3CC[C@@]21C	?	-6%	14µM*	·	·	i
CCOCCCNC(=O)C1CCN(c2nn3cc(-c4ccc(F)cc4)nc3s2)CC1	·	-22%	4%	·	?	-22%
O=C(Nc1cnn(C23CC4CC(CC(C4)C2)C3)c1)c1cnn2c(C(F)(F)F)cc(-c3ccco3)nc12	11µM*!	-4%	·	?	?	i
c1ccc2oc(-c3[nH]ncc3CN3CCSCC3)cc2c1	-2%	-13%	-19%	?	-16%[46.1 µM]	-12%
Cc1ccc(S(=O)(=O)NC2c3cccc4cccc(c34)C2Sc2nc(C)cc(C)n2)cc1 (configuration not stated)	?	-13%	4%	18µM*	?	-11%
COc1ccc(CN(C)C(c2ccccc2)c2nnnn2-c2ccccc2C)c(OC)c1C (configuration not stated)	-28%	-12%	-8%	?	?	·
Cc1nn(Cc2ccccc2)c(C)c1N	-4%	-2%	-23%	-6%	17%	-11%
CCN1C(=O)[C@H]2[C@H]3[C@H](O)[C@H](O)C/C(=N/OC[C@@H](O)COCc4ccco4)[C@@H]3CC[C@@H]2C1=O	·	·	·	34%[14.2 µM]	·	·
CC(I)CCC(C)[n+]1cccc(I)c1 (configuration not stated)	·	12%	·	·	·	-12%
SMILES	HCV inhibitor	VACV Venus inh	FMDV antiviral	Marburg entry inh	Lassa entry inh	VACV mCherry inh
COC(=O)c1cc(=O)n(CCc2ccccc2)c(=Nc2ccc(F)cc2)s1	7%	-5%	?	·	·	11%
[O-]C(=C(C(=S)Nc1cccc2ccccc12)[n+]1ccccc1)c1ccc2c(c1)OCCO2	?	0%	12%	-12%[46.1 µM]	-27%[46.1 µM]	?
CC1=C(/C=C/C(C)=C/C=C/C(C)=C/C(=O)Nc2ccc(O)cc2)C(C)(C)CCC1	6.3µM*	?	?	?	10µM*	?
Cc1ccc(-n2[nH]c(C)c(C=Nc3ccc4[nH]c(=O)[nH]c4c3)c2=O)cc1	4%	?	32µM*	?	?	?
CSc1ccccc1-c1nnc(-c2ccc(C)cc2)o1	?	-33%	8%	?	?	·
CCCCCn1c(CN(C)Cc2ccccc2)nc2c1c(=O)n(C)c(=O)n2C	14µM*!	·	-11%	?	?	·
O=[N+]([O-])c1nn(-c2ccc3c(c2)OCCO3)n(O)c1=NCCCO	11µM*	-26%	28%	?	-24%	-26%
Cc1cc(C)nc(NC(=O)Nc2ccc(F)cc2F)n1	-2%	·	32%	·	·	·
CC(C)(C)c1ccc(S(=O)(=O)NC(=O)C2(C)CCN2C(=O)C2(c3ccccc3)CC2)cc1 (configuration not stated)	·	-2%	6%	·	·	2%
Cc1ccc(/C=N/Nc2ccc(C(=O)O)cc2)o1	24%	·	-2%	-16%	-3%	·
COc1ccc(NC(=O)Cn2c(=O)n(Cc3ccc4c(c3)OCO4)c(=O)c3ccc(C(=O)NC4CCCCC4)cc32)cc1	·	-24%	-8%	4%[46.1 µM]	13%[46.1 µM]	-20%
Cc1cc(C)cc(NC(=O)[C@H](NC(=O)[C@@H]2Cc3ccccc3CN2)c2ccccc2)c1	-20%	-11%	-16%	1.4µM*	30%[46.1 µM]	-20%
COc1ccccc1CNc1ncnc2ccc(-c3cccc(C#N)c3)cc12	·	·	-20%	·	·	·
O=C(c1cnn(-c2nccc(-c3ccccc3F)n2)c1C1CC1)N1CCCCC1c1cccnc1 (configuration not stated)	·	-28%	-8%	·	·	?
O=C(Nc1cccc(S(=O)(=O)C(F)F)c1)c1ccc(S(=O)(=O)N2CCCC2)cc1	5µM*	?	-11%	?	5µM*	0%
CCOc1ccc(CNS(=O)(=O)c2ccc3c(c2)CCCN3C(C)=O)cc1OC	·	-14%	-16%	·	15%[46.1 µM]	-5%
Cc1cccc(N2CCN(C(=O)CSCc3c(C)noc3C)CC2)c1C	4µM*	-25%	?	?	?	-13%
COc1cccc(CNC(=O)c2ccc(C)c(S(=O)(=O)N3CCOCC3)c2)c1	?	-12%	3%	23%	-5%	i

Screens (PubChem BioAssay)
